Test results published in PubChem BioAssay (NCI).
Compounds without any hit were thinned out: in the full panel of roughly 83,000, 20% have a hit.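 Interpretation: 100, growth as untreated; towards 0, rising growth inhibition; 0, no net growth; 0 to -100, cell death. Compounds scoring below 10 were considered active.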 Unmarked numbers belong to inactive results. The source made the active and inactive calls.

Key:
Experiment in all cases: NCI-60 one-dose screen, 48 h (100 = growth as untreated, 0 = no growth, -100 = all killed)
Details in all cases: 10 µM
NCI-H23 lung = test system: NCI-H23 lung
NCI-H226 lung = test system: NCI-H226 lung
NCI-H322M lung = test system: NCI-H322M lung
HOP-62 NSCLC = test system: HOP-62 NSCLC
NCI-H460 lung = test system: NCI-H460 lung
HOP-92 NSCLC = test system: HOP-92 NSCLC
NCI-H522 lung = test system: NCI-H522 lung
A549/ATCC NSCLC = test system: A549/ATCC NSCLC
786-0 renal = test system: 786-0 renal
COLO 205 colon = test system: COLO 205 colon
DU-145 prostate = test system: DU-145 prostate
K-562 leukemia = test system: K-562 leukemia
MDA-MB-231 breast = test system: MDA-MB-231 breast
RXF 393 renal = test system: RXF 393 renal
SF-268 CNS = test system: SF-268 CNS
SF-295 CNS = test system: SF-295 CNS
SF-539 CNS = test system: SF-539 CNS
UACC-257 melanoma = test system: UACC-257 melanoma
M14 melanoma = test system: M14 melanoma

Row | SMILES | growth (NCI-H23 lung) [%] | growth (NCI-H226 lung) [%] | growth (NCI-H322M lung) | growth (HOP-62 NSCLC) [%] | growth (NCI-H460 lung) | growth (HOP-92 NSCLC) [%] | growth (NCI-H522 lung) | growth (A549/ATCC NSCLC) [%] | growth (786-0 renal) [%] | growth (COLO 205 colon) | growth (DU-145 prostate) | growth (K-562 leukemia) | growth (MDA-MB-231 breast) | growth (RXF 393 renal) | growth (SF-268 CNS) [%] | growth (SF-295 CNS) | growth (SF-539 CNS) | growth (UACC-257 melanoma) | growth (M14 melanoma)
1 | COC1OC2COC(c3ccccc3)OC2C(=O)C1NC(=O)c1ccccc1 (stereo not given) | 100 | 106 | 106% | 86.9 | 97.2% | 79.3 | 95.2% | 105 | 109 | 97.2% | 95.6% | 127% | 94.1% | 122% | 99.1 | 88.5% | 101% | 104% | 99.8%
2 | COc1cc(OC)cc(-c2n/c(=C\c3c(O)[nH]c4ccc(OC)cc34)cc3c2=Nc2ccccc2-3)c1 | 65.8 | 92.4 | 102% | 99.1 | 12.8% | 68.6 | 108% | 52.1 | 75.9 | 86.5% | 3.54% (active) | -9.91% (active) | 3.25% (active) | 79.7% | 73.6 | 98.4% | 108% | 115% | 21.4%
3 | CCN1CCOC1C(C)C (stereo not given) | 102 | 109 | 103% | 99.5 | 107% | 114 | 97.1% | 101 | 94.2 | 110% | 110% | 90.3% | 99.2% | 109% | 102 | 105% | 95% | 104% | 93.7%
4 | COc1cc(/C=C2\C(=O)Nc3cc(C)c(O)cc32)cc(OC)c1OC | 65.2 | 79.8 | 80% | 85.7 | 40% | 63.6 | 41.6% | 50.1 | 70.1 | 69.1% | 44.6% | 15.1% | 39.6% | 23.5% | 60.6 | 43.3% | 71.3% | -11.1% (active) | 65.9%
5 | S=C(Cc1ccc(-c2ccccc2)cc1)N1CCOCC1 | 104 | 91.7 | 96% | 93.6 | 103% | 83.1 | 89.8% | 90.9 | 93.6 | 103% | 104% | 95.3% | 84.7% | 103% | 101 | 93.6% | 99% | 107% | 101%
6 | COc1ccc(Cn2cc3c(c2-c2cc(OC)c(OC)c(OC)c2)CCc2cnoc2-3)cc1N | 15.8 | 12.7 | 14.9% | 47.4 | -9.29% (active) | 80.8 | 32.3% | 28.5 | 15.8 | -29.1% (active) | 1.73% (active) | 15% | 19.5% | 35% | 15.4 | -16.9% (active) | 5.21% (active) | 65.9% | 6.22% (active)
7 | O=C(/C=C/c1nnc2n(Cc3ccccc3)c(=O)c3c4c(sc3n12)CCCC4)c1ccccc1 | 96.9 | 102 | 107% | 92.4 | 104% | 77.1 | -3.27% (active) | 104 | 83.8 | 78.6% | 121% | 5.09% (active) | 106% | 98.3% | 75.5 | 40.4% | 99.6% | 86.5% | 92.7%
8 | NC(=O)C12C(=O)NC(=O)C1(C(=O)O)C21CCCC1 (stereo not given) | 109 | 110 | 104% | 110 | 117% | 102 | 111% | 99 | 101 | 115% | 133% | 108% | 98.9% | 122% | 114 | 110% | 113% | 103% | 105%
9 | O=C(NCc1cn(Cc2cccc(Oc3ccccc3)c2)nn1)c1cccnc1Nc1ccccc1 | 51.9 | 61.5 | 76.9% | 54.8 | 27% | 34.9 | 54.5% | 50.6 | 51.4 | 69.9% | 59.8% | 31.9% | 63.7% | 33.6% | 60.5 | 50.1% | 54.5% | 77% | 33.6%
10 | CCN(CC)CC(O)CNc1ccnc2cc(Cl)c(Cl)cc12 (stereo not given) | 102 | 84.9 | 92.1% | 88.9 | 100% | 53.4 | 94.1% | 101 | 86.1 | 78.1% | 92.6% | 77.7% | 60% | 81.5% | 83.2 | 97.9% | 95.5% | 101% | 106%
11 | CCOC(=O)c1c(Cl)c2c(n1Cc1cccc(OC)c1)-c1oncc1CC2 | 50.5 | 56.9 | -7.41% (active) | 37.5 | 9.8% (active) | 31 | 5.7% (active) | 45 | 33.7 | 19.9% | 21.6% | 17.6% | 57.1% | 46.5% | 44.5 | -1.65% (active) | 5.6% (active) | 49.1% | 17.9%
12 | COc1ccccc1Cn1cc2c(c1-c1ccccc1)CCc1cnoc1-2 | 36.9 | 59.9 | 35.1% | 34.7 | 10.7% | 53.1 | 42.1% | 46.6 | 33.5 | 19.6% | 51.8% | 19% | 56% | 38.3% | 37.5 | -3.81% (active) | 11% | 50% | 34.5%
13 | COc1cc(C2c3cc4c(cc3C(O)C(CO)C2CO)OCO4)cc(OC)c1OC (stereo not given) | 43.2 | 40.4 | -0.279% (active) | 40.7 | 4.74% (active) | 65.4 | 3.32% (active) | 47.4 | 39.1 | -3.75% (active) | 0.809% (active) | 11.3% | 41.2% | -6.08% (active) | 35.9 | -42.8% (active) | -16.4% (active) | 62% | 22.5%
14 | CCN(CC)CCCOC(=O)Nc1ccccc1Cl | 108 | 108 | 129% | 112 | 115% | 94.9 | 102% | 107 | 98.9 | 118% | 105% | 99.6% | 110% | 109% | 111 | 113% | 94.7% | 111% | 107%
15 | CC(C)/C(=N/O)c1ccccc1 | 103 | 104 | 133% | 116 | 120% | 91.3 | 90.8% | 111 | 88.2 | 115% | 114% | 104% | 99.8% | 121% | 112 | 103% | 94.6% | 109% | 109%
